# Laboratory results: PMC5700166
# Target: GST-Hu-p50 (Homo sapiens, UniProt P19838 7-356)
# Test: protein-binding microarray (PBM); PBM: ~300 nM protein, 6 mM HEPES pH 7.8, 80 mM KCl, 0.5 mM EDTA, 0.5 mM EGTA, 6% glycerol, 35 ng/ul poly-dIdC, 1% milk, 1 h, room temperature; Ap Aiptasia and Nv Nematostella (sea anemones) / Co Capsaspora / Aq Amphimedon (sponge) / Dm Drosophila / Hu human; RHD is the Rel homology domain; high values mean tight binding
# Settings: dsDNA, one strand shown
# GST-Hu-p50, sequence (P19838 7-356): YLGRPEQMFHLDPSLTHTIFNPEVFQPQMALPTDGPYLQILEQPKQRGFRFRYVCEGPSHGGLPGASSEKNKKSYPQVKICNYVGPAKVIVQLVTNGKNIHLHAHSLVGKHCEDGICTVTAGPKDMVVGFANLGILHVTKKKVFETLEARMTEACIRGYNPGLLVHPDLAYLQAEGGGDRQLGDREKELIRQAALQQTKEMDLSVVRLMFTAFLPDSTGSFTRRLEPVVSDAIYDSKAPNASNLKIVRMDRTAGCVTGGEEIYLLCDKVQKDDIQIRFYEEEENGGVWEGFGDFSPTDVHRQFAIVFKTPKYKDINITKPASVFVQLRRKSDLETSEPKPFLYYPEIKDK
row,Sequence,binding signal
1,CCGATTAACATCAGGTAACCCCATGATGTTAATCGGGTCTTGATTCGCTTGACGCTGCTG,1.35 z-score
2,CCGATTAACATCACAGGAATTTCTGATGTTAATCGGGTCTTGATTCGCTTGACGCTGCTG,1.08 z-score
3,CCGATTAACATCAAATTCCCACGTGATGTTAATCGGGTCTTGATTCGCTTGACGCTGCTG,2.98 z-score
4,CCGATTAACATCAGGGAGACCCCTGATGTTAATCGGGTCTTGATTCGCTTGACGCTGCTG,3.48 z-score
5,CCGATTAACATCACGAAATTCCCTGATGTTAATCGGGTCTTGATTCGCTTGACGCTGCTG,5.1 z-score
6,CCGATTAACATCAATAAATTCCCTGATGTTAATCGGGTCTTGATTCGCTTGACGCTGCTG,5.11 z-score
7,CCGATTAACATCAGGAAAAACCATGATGTTAATCGGGTCTTGATTCGCTTGACGCTGCTG,1.05 z-score
8,CCGATTAACATCAGGAAAAAACCTGATGTTAATCGGGTCTTGATTCGCTTGACGCTGCTG,2.63 z-score
9,CCGATTAACATCAGGGGCCGTAATGATGTTAATCGGGTCTTGATTCGCTTGACGCTGCTG,1.41 z-score
10,CCGATTAACATCAATAGTTCCCCTGATGTTAATCGGGTCTTGATTCGCTTGACGCTGCTG,5.26 z-score
11,CCGATTAACATCACAGATTTCCCTGATGTTAATCGGGTCTTGATTCGCTTGACGCTGCTG,4.4 z-score
12,CCGATTAACATCAACCCCGTTTCTGATGTTAATCGGGTCTTGATTCGCTTGACGCTGCTG,1.79 z-score
13,CCGATTAACATCAGGTAATTACCTGATGTTAATCGGGTCTTGATTCGCTTGACGCTGCTG,3.47 z-score
14,CCGATTAACATCAAATATTTCCCTGATGTTAATCGGGTCTTGATTCGCTTGACGCTGCTG,4.62 z-score
15,CCGATTAACATCAGGGGAGATTATGATGTTAATCGGGTCTTGATTCGCTTGACGCTGCTG,4.94 z-score
16,CCGATTAACATCACGTTTTTCCCTGATGTTAATCGGGTCTTGATTCGCTTGACGCTGCTG,3.49 z-score
17,CCGATTAACATCAAAAAATTACCTGATGTTAATCGGGTCTTGATTCGCTTGACGCTGCTG,4.27 z-score
18,CCGATTAACATCACCGTTTAAGCTGATGTTAATCGGGTCTTGATTCGCTTGACGCTGCTG,1.15 z-score
19,CCGATTAACATCACCTTCTTTACTGATGTTAATCGGGTCTTGATTCGCTTGACGCTGCTG,1.59 z-score
20,CCGATTAACATCAAAAATTTCCGTGATGTTAATCGGGTCTTGATTCGCTTGACGCTGCTG,1.34 z-score

row,Sequence,binding signal
1,CCGATTAACATCAGTAGTGGGGCTGATGTTAATCGGGTCTTGATTCGCTTGACGCTGCTG,1.09 z-score
2,CCGATTAACATCAAGGAAAGCCCTGATGTTAATCGGGTCTTGATTCGCTTGACGCTGCTG,1.13 z-score
3,CCGATTAACATCAAAAAATTCCTTGATGTTAATCGGGTCTTGATTCGCTTGACGCTGCTG,1.55 z-score
4,CCGATTAACATCATTAGGGAAAATGATGTTAATCGGGTCTTGATTCGCTTGACGCTGCTG,4.64 z-score
5,CCGATTAACATCACCCAAAGTTTTGATGTTAATCGGGTCTTGATTCGCTTGACGCTGCTG,1.11 z-score
6,CCGATTAACATCAAGCCCCCCCATGATGTTAATCGGGTCTTGATTCGCTTGACGCTGCTG,3.88 z-score
7,CCGATTAACATCATCTTTTTACTTGATGTTAATCGGGTCTTGATTCGCTTGACGCTGCTG,1.01 z-score
8,CCGATTAACATCACAAAAAATTTTGATGTTAATCGGGTCTTGATTCGCTTGACGCTGCTG,1.65 z-score
9,CCGATTAACATCAGAAATCCCAATGATGTTAATCGGGTCTTGATTCGCTTGACGCTGCTG,2.35 z-score
10,CCGATTAACATCAAACTTTTCCCTGATGTTAATCGGGTCTTGATTCGCTTGACGCTGCTG,3.53 z-score
11,CCGATTAACATCAGGAATCACCCTGATGTTAATCGGGTCTTGATTCGCTTGACGCTGCTG,3.31 z-score
12,CCGATTAACATCACATACCCCCCTGATGTTAATCGGGTCTTGATTCGCTTGACGCTGCTG,3.68 z-score
13,CCGATTAACATCACCATTATAGGTGATGTTAATCGGGTCTTGATTCGCTTGACGCTGCTG,1.68 z-score
14,CCGATTAACATCACTATTTTCCCTGATGTTAATCGGGTCTTGATTCGCTTGACGCTGCTG,3.18 z-score
15,CCGATTAACATCAGGAATTGCCCTGATGTTAATCGGGTCTTGATTCGCTTGACGCTGCTG,1.09 z-score
16,CCGATTAACATCAAATTCTCCCCTGATGTTAATCGGGTCTTGATTCGCTTGACGCTGCTG,5.07 z-score
17,CCGATTAACATCAGGCAACCCCATGATGTTAATCGGGTCTTGATTCGCTTGACGCTGCTG,1.09 z-score
18,CCGATTAACATCAATGGGATTCCTGATGTTAATCGGGTCTTGATTCGCTTGACGCTGCTG,1.23 z-score
19,CCGATTAACATCATTAATGACGGTGATGTTAATCGGGTCTTGATTCGCTTGACGCTGCTG,1.09 z-score
